Source: PubChem BioAssay (Tox21)
Where “and” joins values, the source holds several entries; their conditions need not be identical. Equal values may be shown once. Records with an inconclusive call do not appear. Calls of active or inactive are those of the source. The call rests on the fitted dose curve; in most records, active means well fitted curve in the direction sought with a large enough effect in the repeat runs; inconclusive means weak or mixed curves; inactive means no such curve, though single readings can be large; an effect the other way counts as inactive or inconclusive.

Key:
[1] = qHTS RealTime-Glo MT Cell Viability Assay in HEK293 cells - 40 hour (AID 1224874); conditions: RealTime-Glo luminescence; max response: stronger effect = lower value; further: nearly all actives have a fitted effect of over 50% in size
In short: (§1)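 Cells were seeded together with NanoLuc luciferase and a prosubstrate that viable cells reduce to a luciferase substrate. After a 5 h incubation at 37 C/5% CO2, compounds were added and luminescence was measured repeatedly during 40 h of treatment.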

[2] = A CellTox Green Cytotoxicity Assay to monitor cytotoxicity in HEK293 cells - 24 hour (AID 1224875); further: series mostly up to about 77 µM; nearly all actives have a fitted effect of over 45% in size
In short: (§2)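 Nonlytic real-time cytotoxicity: HEK293 + CellTox Green reagent plated, 5 h preincubation, pintool compound addition (23 nL in DMSO), 37 C for 40 h, fluorescence measured at successive time points.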

[3] = A CellTox Green Cytotoxicity Assay to monitor cytotoxicity in HepG2 cells - 16 hour (AID 1224876); further: nearly all actives have a fitted effect of over 45% in size
In short: (§3)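 Read-out is fluorescence of a cyanine dye excluded from live cells that stains DNA of dead HepG2 cells, with signal proportional to cytotoxicity. Plates were read at 0, 8, 16, 24, 32 and 40 h after compound addition.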

[4] = qHTS RealTime-Glo MT Cell Viability Assay in HepG2 cells - 32 hour (AID 1224877); further: nearly all actives have a fitted effect of over 55% in size
In short: (§4)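 Compound treatment began 5 h after plating HepG2 cells (600/well) with NanoLuc luciferase and prosubstrate. Plates stayed at 37 C for 40 h; luminescence was captured at six time points, 0 h through 40 h.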

[5] = A CellTox Green Cytotoxicity Assay to monitor cytotoxicity in HepG2 cells - 24 hour (AID 1224878); further: nearly all actives have a fitted effect of over 45% in size
In short: as §3

[6] = A CellTox Green Cytotoxicity Assay to monitor cytotoxicity in HepG2 cells - 40 hour (AID 1224879); further: nearly all actives have a fitted effect of over 40% in size
In short: as §3

[7] = qHTS RealTime-Glo MT Cell Viability Assay in HEK293 cells - 0 hour (AID 1224880); further: top concentration of the series differs between compounds; nearly all actives have a fitted effect of over 45% in size
In short: as §1

[8] = A CellTox Green Cytotoxicity Assay to monitor cytotoxicity in HEK293 cells - 32 hour (AID 1224881); further: nearly all actives have a fitted effect of over 40% in size
In short: as §2

[9] = A CellTox Green Cytotoxicity Assay to monitor cytotoxicity in HepG2 cells - 0 hour (AID 1224882); further: nearly all actives have a fitted effect of over 35% in size
In short: as §3

[10] = A CellTox Green Cytotoxicity Assay to monitor cytotoxicity in HepG2 cells - 32 hour (AID 1224883); further: nearly all actives have a fitted effect of over 50% in size
In short: as §3

[11] = A CellTox Green Cytotoxicity Assay to monitor cytotoxicity in HEK293 cells - 8 hour (AID 1224884); further: nearly all actives have a fitted effect of over 35% in size
In short: as §2

[12] = qHTS RealTime-Glo MT Cell Viability Assay in HepG2 cells - 16 hour (AID 1224885); further: nearly all actives have a fitted effect of over 50% in size
In short: as §4

[13] = qHTS RealTime-Glo MT Cell Viability Assay in HEK293 cells - 24 hour (AID 1224886); further: top concentration of the series differs between compounds; nearly all actives have a fitted effect of over 50% in size
In short: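 Quantitative high-throughput screen of the Tox21 10K library in HEK293: cells and RealTime-Glo reagents plated together, compound added at 5 h, luminescence monitored through 40 h at 37 C.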

[14] = qHTS RealTime-Glo MT Cell Viability Assay in HEK293 cells - 8 hour (AID 1224887)
In short: as §1

[15] = A CellTox Green Cytotoxicity Assay to monitor cytotoxicity in HEK293 cells - 16 hour (AID 1224888); further: nearly all actives have a fitted effect of over 35% in size
In short: as §2

[16] = qHTS RealTime-Glo MT Cell Viability Assay in HepG2 cells - 0 hour (AID 1224889); further: nearly all actives have a fitted effect of over 50% in size
In short: as §4

[17] = A CellTox Green Cytotoxicity Assay to monitor cytotoxicity in HepG2 cells - 8 hour (AID 1224890); further: nearly all actives have a fitted effect of over 45% in size
In short: as §3

[18] = qHTS assay to identify small molecule antagonists of the estrogen receptor alpha (ER-alpha) signaling pathway using the BG1 cell line in the presence of 0.1 nM 17-beta-estradiol - cell viability counter screen (AID 1259241); further: nearly all actives have a fitted effect of over 40% in size
In short: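 Estradiol-stimulated (0.1 nM) VM7Luc4E2 cells exposed to compounds 22 hr; viability measured by fluorescence of cleaved CellTiter-Fluor substrate after 30 min.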

[19] = qHTS assay to identify small molecule antagonists of the androgen receptor (AR) signaling pathway using the MDA cell line in the presence of 0.5 nM R1881 - cell viability counter screen (AID 1259242); further: nearly all actives have a fitted effect of over 45% in size
In short: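 Counter screen for cytotoxicity run in the same wells as the AR antagonist reporter screen: MDA-kb2 cells were treated 16 hr with test compounds and 0.5 nM R1881, then live-cell protease activity was measured by fluorescence.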

[20] = target: Androgen receptor (Homo sapiens) (UniProt P10275); assay: qHTS assay to identify small molecule antagonists of the androgen receptor (AR) signaling pathway using the MDA cell line in the presence of 0.5 nM R1881 (AID 1259243); further: nearly all actives have a fitted effect of over 50% in size
In short: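 Luciferase luminescence is the read-out: compounds are tested for suppressing 0.5 nM R1881-driven MMTV reporter activity in MDA-kb2 cells after 16 hr at 37C.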
On the % scale 0 is the no-effect control and ±100 the full control effect.

Chain of Androgen receptor (Homo sapiens) (P10275 whole entry, looked up): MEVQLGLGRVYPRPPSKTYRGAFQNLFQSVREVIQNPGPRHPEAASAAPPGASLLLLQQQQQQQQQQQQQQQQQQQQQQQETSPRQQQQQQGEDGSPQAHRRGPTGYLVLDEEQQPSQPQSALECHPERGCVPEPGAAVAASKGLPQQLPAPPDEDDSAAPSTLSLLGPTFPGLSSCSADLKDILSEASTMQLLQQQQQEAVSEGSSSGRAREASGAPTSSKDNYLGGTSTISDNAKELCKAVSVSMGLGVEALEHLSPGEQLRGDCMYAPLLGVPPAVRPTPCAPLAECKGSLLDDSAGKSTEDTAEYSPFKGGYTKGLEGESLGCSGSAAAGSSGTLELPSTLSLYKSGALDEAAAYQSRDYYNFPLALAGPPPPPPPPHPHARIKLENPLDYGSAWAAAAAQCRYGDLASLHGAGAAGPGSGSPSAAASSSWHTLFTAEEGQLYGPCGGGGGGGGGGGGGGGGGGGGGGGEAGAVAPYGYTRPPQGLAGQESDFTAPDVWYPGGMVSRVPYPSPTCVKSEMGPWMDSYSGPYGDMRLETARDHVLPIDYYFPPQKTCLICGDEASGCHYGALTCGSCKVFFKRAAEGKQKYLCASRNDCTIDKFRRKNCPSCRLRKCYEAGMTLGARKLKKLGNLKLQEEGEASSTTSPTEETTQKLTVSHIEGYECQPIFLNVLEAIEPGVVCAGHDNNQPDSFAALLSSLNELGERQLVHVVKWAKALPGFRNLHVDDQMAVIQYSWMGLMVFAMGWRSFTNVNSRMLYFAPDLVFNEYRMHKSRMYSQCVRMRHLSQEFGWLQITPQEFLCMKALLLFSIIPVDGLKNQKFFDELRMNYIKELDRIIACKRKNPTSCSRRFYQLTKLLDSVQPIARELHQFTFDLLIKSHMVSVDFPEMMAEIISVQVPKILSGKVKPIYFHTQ

ON=C1CCCCC1
inactive: max response [1] -0.0267% and 0.158% | Potency [2] | Potency [3] | outcome [4] | Potency [5] | Potency [6] | Potency [7] | Potency [8] | outcome [9] | Potency [10] | outcome [11] | outcome [12] | Potency [13] | Potency [14] | outcome [15] | Potency [16] | Potency [17] | Potency [18] | outcome [19]

O=C(O)c1cc(O)c(O)c(O)c1
inactive: max response [1] -26.7% and 2.18% | Potency [2] | Potency [3] | outcome [4] | Potency [5] | Potency [6] | Potency [7] | Potency [8] | outcome [9] | Potency [10] | outcome [11] | outcome [12] | Potency [13] | Potency [14] | Potency [16] | Potency [17] | Potency [18]

O=C1CCC(N2C(=O)c3ccccc3C2=O)C(=O)N1 (configuration not stated)
inactive: max response [1] 7.18% and -6.83% | Potency [2] | Potency [3] | outcome [4] | Potency [5] | Potency [6] | Potency [7] | Potency [8] | outcome [9] | Potency [10] | outcome [11] | outcome [12] | Potency [13] | Potency [14] | outcome [15] | Potency [16] | Potency [17] | outcome [19]

COc1ccc(Cl)cc1C(=O)NCCc1ccc(S(=O)(=O)NC(=O)NC2CCCCC2)cc1
inactive: max response [1] -19.9% and -25.1% | Potency [2] | Potency [3] | outcome [4] | Potency [5] | Potency [6] | Potency [8] | outcome [9] | Potency [10] | outcome [11] | outcome [12] | Potency [13] | Potency [14] | outcome [15] | Potency [17]

CC(=O)Nc1ccccc1
inactive: max response [1] 12.1% and 6.06% | Potency [2] | Potency [3] | outcome [4] | Potency [5] | Potency [6] | Potency [7] | Potency [8] | outcome [9] | Potency [10] | outcome [11] | outcome [12] | Potency [13] | Potency [14] | Potency [16] | Potency [17]

Nc1ccccc1[N+](=O)[O-]
inactive: max response [1] 3.94% and 2.64% | Potency [2] | Potency [3] | Potency [5] | Potency [6] | Potency [7] | Potency [8] | outcome [9] | Potency [10] | outcome [11] | outcome [12] | Potency [13] | Potency [14] | outcome [15] | Potency [16] | Potency [17] | Potency [18]

CCc1cccc(C)c1N
inactive: max response [1] 1.23% and 1.97% | Potency [2] | Potency [3] | outcome [4] | Potency [5] | Potency [6] | Potency [7] | Potency [8] | outcome [9] | Potency [10] | outcome [11] | outcome [12] | Potency [13] | Potency [14] | Potency [16] | Potency [17] | Potency [18] | Potency [20]

CCC(O)OC(O)CC (configuration not stated)
inactive: max response [1] 5.86% and 8.63% | Potency [2] | Potency [3] | outcome [4] | Potency [5] | Potency [6] | Potency [7] | Potency [8] | outcome [9] | Potency [10] | outcome [11] | outcome [12] | Potency [13] | Potency [14] | Potency [16] | Potency [17] | Potency [18] | outcome [19]

CC1CCC2CC1C2(C)C (configuration not stated)
inactive: max response [1] -4.21% and 10.8% | Potency [2] | Potency [3] | outcome [4] | Potency [5] | Potency [6] | Potency [7] | Potency [8] | outcome [9] | Potency [10] | outcome [11] | outcome [12] | Potency [13] | Potency [14] | Potency [16] | Potency [17] | outcome [19]

O=C(O)c1cc(C(=O)O)cc(S(=O)(=O)O)c1
inactive: max response [1] -1.84% and 1.2% | Potency [2] | Potency [3] | outcome [4] | Potency [5] | Potency [6] | Potency [7] | Potency [8] | outcome [9] | Potency [10] | outcome [11] | outcome [12] | Potency [13] | Potency [14] | Potency [16] | Potency [17] | Potency [18] | outcome [19]

Cc1cnc(C(=O)NCCc2ccc(S(=O)(=O)NC(=O)NC3CCCCC3)cc2)cn1
inactive: max response [1] 11.5% and 10.1% | Potency [2] | Potency [3] | outcome [4] | Potency [5] | Potency [6] | Potency [7] | Potency [8] | outcome [9] | Potency [10] | outcome [11] | outcome [12] | Potency [13] | Potency [14] | Potency [16] | Potency [17] | Potency [18]

FC(F)(F)c1ccc(Cl)c(Cl)c1
inactive: max response [1] 1.14% and 2.54% | Potency [2] | Potency [3] | outcome [4] | Potency [5] | Potency [6] | Potency [7] | Potency [8] | outcome [9] | Potency [10] | outcome [11] | outcome [12] | Potency [13] | Potency [14] | Potency [16] | Potency [17] | Potency [18] | Potency [20]

CC(=O)c1ccccc1
inactive: max response [1] 0.254% and 9.46% | Potency [2] | Potency [3] | outcome [4] | Potency [5] | Potency [6] | Potency [7] | Potency [8] | outcome [9] | Potency [10] | outcome [11] | outcome [12] | Potency [13] | Potency [14] | Potency [16] | Potency [17] | Potency [18]

NNc1nncc2ccccc12
inactive: max response [1] 2.59% | Potency [2] | Potency [3] | outcome [4] | Potency [5] | Potency [6] | Potency [7] | Potency [8] | outcome [9] | Potency [10] | outcome [11] | outcome [12] | activity change, negative = cytotoxicity [13] 2.63% [at 15.8 µM] | activity change, negative = cytotoxicity [14] 1.02% [at 15.8 µM] | Potency [16] | Potency [17] | outcome [19]
